Source: ChEMBL document CHEMBL1961873, “Compounds: GSK PKIS; Assays: Nanosyn kinase panel” (2012)

How the values were obtained:
[1] = target: Protein kinase C gamma type (Homo sapiens) (UniProt P05129); conditions: at 1 µM;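 note: each value is an averaged percent inhibition of the enzyme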
[2] = target: T1, Protein kinase C iota type (Homo sapiens) (UniProt P41743); conditions: at 0.1 µM
T1 sequence (whole entry): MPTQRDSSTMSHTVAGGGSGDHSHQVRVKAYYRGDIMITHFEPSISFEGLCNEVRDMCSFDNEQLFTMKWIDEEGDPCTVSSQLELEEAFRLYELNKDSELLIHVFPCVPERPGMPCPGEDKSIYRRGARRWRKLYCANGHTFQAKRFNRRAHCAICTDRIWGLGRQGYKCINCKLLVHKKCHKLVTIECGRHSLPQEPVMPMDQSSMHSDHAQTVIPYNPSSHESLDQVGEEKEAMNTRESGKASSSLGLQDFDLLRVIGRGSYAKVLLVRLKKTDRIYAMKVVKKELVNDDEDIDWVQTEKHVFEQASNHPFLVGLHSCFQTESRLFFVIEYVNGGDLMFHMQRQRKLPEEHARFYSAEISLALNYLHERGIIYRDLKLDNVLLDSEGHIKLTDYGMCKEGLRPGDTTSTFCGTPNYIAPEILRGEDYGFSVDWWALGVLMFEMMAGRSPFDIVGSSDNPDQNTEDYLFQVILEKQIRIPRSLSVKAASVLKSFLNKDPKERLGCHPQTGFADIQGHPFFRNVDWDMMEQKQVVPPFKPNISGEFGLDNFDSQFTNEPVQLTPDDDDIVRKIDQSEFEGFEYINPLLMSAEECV

[3] = target: T1, Protein kinase C iota type (Homo sapiens); conditions: at 1 µM
[4] = target: Protein kinase C theta type (Homo sapiens) (UniProt Q04759); conditions: at 0.1 µM
Sequence of Protein kinase C theta type (Homo sapiens) (Q04759 whole entry, looked up): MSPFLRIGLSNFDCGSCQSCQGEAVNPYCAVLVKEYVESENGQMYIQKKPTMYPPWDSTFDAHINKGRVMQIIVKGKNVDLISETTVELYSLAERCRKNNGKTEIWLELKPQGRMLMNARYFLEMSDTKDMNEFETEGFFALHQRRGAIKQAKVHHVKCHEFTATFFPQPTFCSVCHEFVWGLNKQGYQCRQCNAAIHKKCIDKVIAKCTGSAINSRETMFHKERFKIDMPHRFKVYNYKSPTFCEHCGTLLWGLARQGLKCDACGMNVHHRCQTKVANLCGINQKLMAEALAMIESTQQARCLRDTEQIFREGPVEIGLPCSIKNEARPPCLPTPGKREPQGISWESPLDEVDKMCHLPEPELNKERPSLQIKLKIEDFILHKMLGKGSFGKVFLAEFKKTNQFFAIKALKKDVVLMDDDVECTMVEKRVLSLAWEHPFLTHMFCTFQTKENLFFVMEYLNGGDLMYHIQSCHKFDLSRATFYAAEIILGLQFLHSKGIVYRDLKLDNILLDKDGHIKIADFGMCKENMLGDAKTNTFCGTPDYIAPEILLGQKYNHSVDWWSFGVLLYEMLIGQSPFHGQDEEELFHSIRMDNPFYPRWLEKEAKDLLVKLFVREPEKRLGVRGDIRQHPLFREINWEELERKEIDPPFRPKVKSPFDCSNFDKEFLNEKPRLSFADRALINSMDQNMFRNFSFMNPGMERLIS

[5] = target: Protein kinase C theta type (Homo sapiens) (UniProt Q04759); conditions: at 1 µM
[6] = target: Protein kinase C beta type (Homo sapiens) (UniProt P05771); conditions: at 0.1 µM
Sequence of Protein kinase C beta type (Homo sapiens) (P05771 2-671 limits assumed): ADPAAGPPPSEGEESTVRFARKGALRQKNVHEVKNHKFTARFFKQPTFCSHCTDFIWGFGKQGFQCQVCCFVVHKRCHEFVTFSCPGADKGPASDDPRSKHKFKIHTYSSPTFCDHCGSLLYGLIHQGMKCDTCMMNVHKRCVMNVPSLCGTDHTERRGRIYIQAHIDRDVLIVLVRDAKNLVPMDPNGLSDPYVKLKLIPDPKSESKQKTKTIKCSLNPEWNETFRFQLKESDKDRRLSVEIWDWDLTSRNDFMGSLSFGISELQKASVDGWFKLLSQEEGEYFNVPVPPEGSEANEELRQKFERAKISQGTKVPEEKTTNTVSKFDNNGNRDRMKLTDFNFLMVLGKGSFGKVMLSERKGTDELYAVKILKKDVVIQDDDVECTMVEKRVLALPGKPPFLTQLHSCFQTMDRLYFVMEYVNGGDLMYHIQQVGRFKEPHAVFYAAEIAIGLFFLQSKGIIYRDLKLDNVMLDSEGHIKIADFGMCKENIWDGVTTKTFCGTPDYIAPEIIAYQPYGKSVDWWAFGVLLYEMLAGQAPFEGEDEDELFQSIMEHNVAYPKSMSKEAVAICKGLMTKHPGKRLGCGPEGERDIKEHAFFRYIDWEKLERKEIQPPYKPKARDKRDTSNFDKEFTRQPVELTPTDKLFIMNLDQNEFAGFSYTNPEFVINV

[7] = target: Protein kinase C beta type (Homo sapiens) (UniProt P05771); conditions: at 1 µM
[8] = target: T2, Serine/threonine-protein kinase D1 (Homo sapiens) (UniProt Q15139); conditions: at 0.1 µM
T2 sequence (whole entry): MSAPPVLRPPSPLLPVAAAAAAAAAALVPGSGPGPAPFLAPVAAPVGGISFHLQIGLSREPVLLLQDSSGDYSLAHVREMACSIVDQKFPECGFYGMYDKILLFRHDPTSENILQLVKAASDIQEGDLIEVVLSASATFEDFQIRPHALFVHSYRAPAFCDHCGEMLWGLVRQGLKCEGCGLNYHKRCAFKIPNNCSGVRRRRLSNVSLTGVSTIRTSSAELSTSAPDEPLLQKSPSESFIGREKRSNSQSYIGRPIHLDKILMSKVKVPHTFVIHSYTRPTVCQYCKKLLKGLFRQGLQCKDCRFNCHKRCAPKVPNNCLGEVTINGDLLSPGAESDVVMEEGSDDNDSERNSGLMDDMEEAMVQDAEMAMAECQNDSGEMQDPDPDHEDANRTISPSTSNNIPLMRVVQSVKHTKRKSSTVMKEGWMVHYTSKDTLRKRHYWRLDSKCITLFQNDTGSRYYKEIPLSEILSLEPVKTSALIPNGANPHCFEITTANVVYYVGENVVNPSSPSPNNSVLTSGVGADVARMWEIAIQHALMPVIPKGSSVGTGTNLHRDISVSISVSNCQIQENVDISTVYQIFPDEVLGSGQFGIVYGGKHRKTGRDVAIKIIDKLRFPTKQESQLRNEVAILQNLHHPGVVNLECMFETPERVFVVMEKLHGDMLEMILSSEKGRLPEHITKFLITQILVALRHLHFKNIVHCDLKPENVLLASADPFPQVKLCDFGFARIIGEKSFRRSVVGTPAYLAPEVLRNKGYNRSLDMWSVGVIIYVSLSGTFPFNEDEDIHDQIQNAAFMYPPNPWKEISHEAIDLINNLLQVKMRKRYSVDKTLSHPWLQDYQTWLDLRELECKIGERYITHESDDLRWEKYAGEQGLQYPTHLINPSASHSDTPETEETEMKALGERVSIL

[9] = target: T2, Serine/threonine-protein kinase D1 (Homo sapiens); conditions: at 1 µM
[10] = target: T3, Serine/threonine-protein kinase D2 (Homo sapiens) (UniProt Q9BZL6); conditions: at 0.1 µM;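 note: reported percent inhibition values are means, part of the GSK PKIS kinase panel screen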
T3 sequence (whole entry): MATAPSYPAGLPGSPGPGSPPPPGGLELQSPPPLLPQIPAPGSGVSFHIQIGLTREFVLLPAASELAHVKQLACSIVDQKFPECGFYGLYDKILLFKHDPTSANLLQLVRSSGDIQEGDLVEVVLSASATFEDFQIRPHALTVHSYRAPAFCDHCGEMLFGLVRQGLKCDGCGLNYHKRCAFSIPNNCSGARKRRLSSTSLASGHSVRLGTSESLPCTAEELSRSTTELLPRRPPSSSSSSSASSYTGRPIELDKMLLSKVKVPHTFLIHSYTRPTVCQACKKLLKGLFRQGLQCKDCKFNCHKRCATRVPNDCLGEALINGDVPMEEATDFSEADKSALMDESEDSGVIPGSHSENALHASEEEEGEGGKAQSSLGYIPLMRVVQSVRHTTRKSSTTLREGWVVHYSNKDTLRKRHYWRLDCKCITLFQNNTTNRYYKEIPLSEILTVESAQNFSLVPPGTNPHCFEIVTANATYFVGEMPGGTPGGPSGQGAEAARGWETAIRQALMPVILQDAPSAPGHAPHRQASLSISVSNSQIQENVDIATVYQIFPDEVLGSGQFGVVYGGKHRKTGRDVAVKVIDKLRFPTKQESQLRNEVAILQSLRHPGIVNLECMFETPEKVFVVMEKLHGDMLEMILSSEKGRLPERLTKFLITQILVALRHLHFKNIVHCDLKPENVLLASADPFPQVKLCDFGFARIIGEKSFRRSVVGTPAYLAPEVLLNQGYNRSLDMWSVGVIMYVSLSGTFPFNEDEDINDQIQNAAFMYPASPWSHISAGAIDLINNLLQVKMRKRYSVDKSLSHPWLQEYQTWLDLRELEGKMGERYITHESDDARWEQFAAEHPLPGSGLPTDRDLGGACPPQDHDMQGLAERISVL

SMILES | inhibition [1] [%] | inhibition [2] [%] | inhibition [3] [%] | inhibition [4] [%] | inhibition [5] [%] | inhibition [6] [%] | inhibition [7] [%] | inhibition [8] [%] | inhibition [9] [%] | inhibition [10] [%]
c1ccc(-c2n[nH]cc2-c2ccnc(-c3ccc(OCCn4ccnc4)cc3)c2)nc1 | 2.35 | 0.38 | -0.37 | 0.23 | 0.98 | 0.85 | -0.29 | 9.5 | 56.5 | 14.6
COc1cc2c(cc1Nc1nc(Nc3cccc(F)c3C(N)=O)c3cc[nH]c3n1)N(C(=O)CN1CCN(C(C)C)CC1)CC2 | 3.85 | -0.63 | -1.02 | 2.08 | 5.05 | 1.31 | 2.64 | 4.89 | 12.4 | 4.84
CCOc1ccc2c(-c3ccnc(Nc4cc(OC)cc(C(F)(F)F)c4)n3)cnn2n1 | 1.98 | 1.79 | -0.03 | 0.28 | -0.68 | 1.09 | 3.36 | 0.73 | 0.65 | 0.66
CNC(=O)c1ncccc1Nc1nc(Nc2cc3c(cc2OC)CCCN3C(=O)CN(C)C)nc2[nH]ccc12 | 20.5 | 1.89 | 2.01 | 1.94 | 5.49 | 1.44 | 7.12 | 5.48 | 24.5 | 7.16
CN1CCC(n2cnc(-c3ccc(F)cc3)c2-c2ccnc(NCCO)n2)CC1 | 5.6 | 1.02 | 1.08 | 3.59 | 5.13 | 1.17 | 7.68 | 5.8 | 14.6 | 4.75
COc1c(C(N)=O)cc(-c2ccc(Cl)cc2)cc1-c1ccc(S(N)(=O)=O)cc1 | 4.7 | 1 | 0.99 | 2.35 | 3.92 | 1.11 | 3.56 | 4.74 | 5.66 | 3.83
COC(=O)Nc1nc2ccc(Oc3ccc(NC(=O)Nc4cc(C(F)(F)F)ccc4F)cc3)cc2s1 | 0.59 | -0.25 | 0.66 | -0.27 | -1.1 | -0.19 | -0.04 | 0.06 | 0.84 | -0.61
COc1ccc(-c2nn3ncccc3c2-c2ccnc(Nc3ccc(F)c(F)c3)n2)cc1 | 6.44 | 1.96 | 0.63 | 2.86 | 7.77 | 1.81 | 3.24 | 4.47 | 5.19 | 3.52
NS(=O)(=O)c1ccc(N/N=C2\C(=O)Nc3ccc(C(=O)NCc4ccncc4)cc32)cc1 | 6.61 | -9.87 | 1.34 | 3.98 | 8.38 | 1.7 | 4.09 | 3.88 | 24.4 | 6.54
CCCNc1cccc(-n2ncc3c(N/N=C/c4ccncc4)ncnc32)c1 | 5.49 | 3.86 | 12.5 | 1.36 | 2.98 | 3.39 | 3.89 | 2.19 | 1.22 | -2.37
COc1ccc(Nc2ncc(-c3ccccc3)o2)cc1OC | 1.49 | -0.08 | 0.61 | -0.85 | -0.93 | -0.24 | 1.4 | 0.41 | 2.5 | 0.6
CN(c1ccc(NC(=O)NCCN2CCOCC2)cc1)c1ccnc(Nc2ccc(CS(C)(=O)=O)cc2)n1 | 4.99 | 2.77 | 2.1 | 2.63 | 3.43 | 0.67 | -0.33 | 2.05 | 1.78 | 2
CC1=C(C(=O)Nc2ccc3[nH]ncc3c2)C(c2ccc(F)cc2)N=C(c2ccc(C(F)(F)F)nc2)N1 (stereo not given) | 3.28 | 1 | 1.59 | 1.3 | 1.01 | 4.27 | 0.68 | 2.04 | 3.26 | 2.6
Fc1cccc(COc2ccc(Nc3ncncc3C#Cc3ccccc3)cc2Cl)c1 | 4.55 | 1.11 | 0.75 | 3.42 | 4.89 | 0.66 | 1.48 | 4.73 | 7.41 | 5.16
CS(=O)(=O)Nc1ccc(-c2cc(-c3ccccc3)cc(C(N)=O)c2N)cc1 | 1.39 | 1.17 | 1.73 | 0.69 | 0.71 | 0.99 | 1.98 | 1.67 | 1.98 | 0.22
Cc1cc(O)cc(C)c1/C=C/c1cncc(C(N)=O)c1 | 2.79 | 0.54 | 1.6 | 1.21 | 0.54 | 1.28 | 1.05 | 2.25 | 3.69 | 2.04
